M4 antag – blocks acetylcholine activation of human M4 receptor; AID 624125; CHO-hM4 cells, ACh EC80, Fluo-8 calcium fluorescence; 360,000 tested, 0.73% active; inhibition, % at 3 µM;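 active = inhibition above its plate's cutoff, the mean inhibition of sample wells plus 3 SD, cut at about 27% in these data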
M1 PAM – human CHRM1 positive allosteric modulation | P11229 | CHO-K1 hM1, Fluo-8 calcium fluorescence, ACh EC20; 0% = ACh EC20, 100% = maximal ACh | activation, % at 3 µM | 360,000 tested, 0.088% active; in the data active = activation above about 19%, passing the limit was not always enough
Target sequence (P11229 whole entry, looked up): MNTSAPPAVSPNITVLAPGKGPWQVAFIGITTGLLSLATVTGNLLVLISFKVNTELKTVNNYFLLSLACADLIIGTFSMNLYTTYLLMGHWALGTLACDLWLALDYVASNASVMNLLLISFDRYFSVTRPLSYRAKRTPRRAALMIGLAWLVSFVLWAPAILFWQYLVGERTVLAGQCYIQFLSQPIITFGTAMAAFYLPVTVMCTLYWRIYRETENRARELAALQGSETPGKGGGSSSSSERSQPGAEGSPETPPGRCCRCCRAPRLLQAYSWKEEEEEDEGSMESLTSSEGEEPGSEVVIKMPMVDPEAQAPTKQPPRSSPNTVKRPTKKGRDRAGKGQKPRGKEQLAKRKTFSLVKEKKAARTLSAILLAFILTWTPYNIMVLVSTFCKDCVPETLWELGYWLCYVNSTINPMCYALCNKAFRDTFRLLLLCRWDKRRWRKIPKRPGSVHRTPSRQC
M1 ag – agonists of human M1 muscarinic receptor | 360,000 tested, 0.33% active | CHO-K1 hM1, Fluo-8 calcium fluorescence, agonist mode; 0% DMSO, 100% acetylcholine EC100 | P11229 | activation, % at 3 µM;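 active = activation above the run's mean compound activation plus 3 SD, cut at about 16% in these data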;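 also: peak over basal fluorescence ratio within a 140 s kinetic read after compound addition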
M1 antag – antagonists of human M1 muscarinic receptor; CHO-K1 hM1, Fluo-8 calcium fluorescence, ACh EC80 antagonist; inhibition, % at 3 µM; 360,000 tested, 1.3% active; AID 588852;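 active = percent inhibition above its own plate's cutoff, namely the mean of that plate's compound wells plus 3 SD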;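 also: peak over basal fluorescence ratio during 140 s after agonist addition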
CHRM4 agonist – agonists of human muscarinic M4 receptor (CHRM4); AID 624127; CHO-K1 hM4/Gqi5, Fluo-8 calcium fluorescence; vehicle 0%, full acetylcholine response 100%; P08173; activation, % at 3 µM; 360,000 tested, 0.14% active;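 active = activation above the run mean over all test wells plus 3 SD, cut at about 32% in these data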;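 also: peak over basal fluorescence ratio per well then scaled between controls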
CHRM4 PAM – CHRM4 positive allosteric modulation. 360,000 tested, 0.4% active. CHO-K1 hM4/Gqi5, Fluo-8 calcium fluorescence, ACh EC20; 0% = ACh EC20, 100% = maximal ACh. P08173. activation, % at 3 µM;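 active = activation above its plate's cutoff, the mean activation of sample wells plus 3 SD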
Hits are given with their value; – = inactive; · = no result given. This is a sample that favours compounds with a hit; in the whole collection about 2.2% have one here.

SMILES | M4 antag | M1 PAM | M1 ag | M1 antag | CHRM4 agonist | CHRM4 PAM
Cc1cccc2sc(NNC(=O)c3ccc(S(=O)(=O)N4CCCC(C)C4)cc3)nc12 (configuration not stated) | – | – | – | 67.0 | – | –
O=C(NCc1cn(-c2ccccc2)nc1-c1ccccc1)c1ccc([N+](=O)[O-])cc1 | – | – | – | – | – | –
O=C(CN1C(=O)S/C(=C/c2cccs2)C1=O)N1CCCC1 | – | – | – | – | – | –
CC1CCN(c2ccccc2NC(=O)c2ccc(C#N)cc2F)CC1 | – | – | – | – | – | 23
CCCc1c(C(=O)N/N=C(\C)CCc2ccccc2)nnn1-c1nonc1N | – | – | – | – | – | 14.9
FC(F)(F)c1cc(Cl)c2nc(-c3ccco3)c(Cc3ccccc3C(F)(F)F)n2c1 | 45.0 | · | · | · | – | –
COc1ccc(C)cc1NC(=O)C1CCN(C(=O)C2CC(=O)N(c3ccc(C)cc3)C2)CC1 (configuration not stated) | – | – | – | – | – | –
COc1ccc(C)cc1S(=O)(=O)N1CCC(C(=O)NC2CCCC2)CC1 | – | – | – | – | – | 20
CCOCCn1ccc2c(OCC(=O)Nc3cc(OC)ccc3OC)cccc2c1=O | – | – | – | – | – | –
Cc1ccc2c(Cl)c(C)c(N3CCCCC3)nc2n1 | – | – | – | – | – | –
Cc1cc(C)cc(N(CCC#N)C(=O)COC(=O)C2CCN(c3ccc(C(F)(F)F)cn3)CC2)c1 | – | – | – | 30 | – | –
C=CCC1(CC=C)CCCN1C(=O)c1cc(COc2cccc(OC)c2)on1 | – | – | – | – | – | –
Cc1ccc(OCC(=O)N(Cc2ccccc2)C(C)(C)C)c([N+](=O)[O-])n1 | – | – | – | – | – | –
CC#CC[N+](C)(C)CCCCCCCCCCCC | 26.6 | – | – | 41.0 | – | –
Cc1ccc(C(OCC(O)CNC(C)c2ccccc2)c2ccccc2)cc1 (configuration not stated) | – | – | – | – | – | –
CC(NCc1ccc2c(c1)OCO2)C(=O)N1CCc2ccccc21 (configuration not stated) | – | – | – | – | – | 23
Cc1ccc(NC2=NC(c3ccc(F)cc3)n3c(nc(C)cc3=O)N2)c(C)c1 (configuration not stated) | – | – | – | 37.5 | – | –
CN1/C(=C\C=N\O)C(C)(C)c2ccccc21 | – | – | – | – | – | –
CCCCN(C(=O)C1CCCC1)c1c(N)n(CC(C)C)c(=O)[nH]c1=O | – | 29.9 | – | – | – | 27.3
CCOC(=O)c1c(NC(=O)COC(=O)c2ccc(O)cc2)sc(C(=O)N(C)C)c1C | – | – | – | – | – | –
O=S(=O)(c1ccc(C2CCCCC2)cc1)N1CCCC1 | – | – | – | – | – | –
O=C(NC1CCCN(c2ccc(C(F)(F)F)cn2)C1)c1ccnc(Cl)c1 (configuration not stated) | – | – | – | – | – | 19.8
CC(=O)Nc1ccc2c(c1)OCCOCCOc1cc(NC(C)=O)ccc1OCCO2 | 27 | – | – | – | – | –
Cc1ccccc1NC(=O)Cc1nc(COC(=O)c2ccc(S(C)(=O)=O)c([N+](=O)[O-])c2)cs1 | – | – | – | 33.9 | – | –
CC(C)C(=O)Nc1cc(=O)[nH]c2ncnn12 | – | – | – | – | – | 18.5
C[C@H](NC(=O)Nc1ccccc1F)C(=O)O | – | – | – | – | – | –

Screening data (PubChem)
